Only some compounds are listed: those with a hit (about 2.7% of all), similar ones and a draw of the others.
rCAG binder: binders of r(CAG) RNA repeats, primary screen, biochemical, fluorescence; AID 651821, 2012; hit rate 1.3% among 370,000; r(CAG) RNA repeat, TO-PRO-1 dye displacement fluorescence; inhibition, % at 3 µM;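 active = inhibition above the plate cutoff, the mean of all test compounds on that plate plus 3 SD, cut at about 35% in these data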;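 also: higher means more dye released from RNA so lower well fluorescence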
NadD inh: inhibitors of S. aureus NadD, primary screen, biochemical, colorimetric, uHTS | AID 602399, 2012 | Nicotinate-nucleotide adenylyltransferase NadD (Staphylococcus aureus N315) | hit rate 0.78% among 360,000 | purified NadD enzyme, colorimetric absorbance read-out | inhibition, % at 20 µM; in the data active = inhibition above about 26%
MsrA inh: bovine MsrA enzyme inhibitors, primary screen, biochemical, absorbance, HTS; purified bovine MsrA, absorbance read-out; inhibition, % at 15.5 µM; hit rate 0.75% among 360,000; AID 651718, 2012; in the data active = inhibition above about 4.5%
MsrA act: bovine MsrA enzyme activators, primary screen, biochemical, absorbance, HTS | purified bovine MsrA, absorbance read-out | activation, % at 10.6 µM | hit rate 0.3% among 360,000 | AID 602163, 2012; in the data active = activation above about 7.5%
NadD inh conf: inhibitors of S. aureus NadD, confirmation, biochemical, colorimetric, single concentration | shares compounds with NadD inh | purified S. aureus NadD, colorimetric enzyme assay | inhibition, % at 20 µM | AID 624309, 2012 | hit rate 13% among 2,000; in the data active = inhibition mostly above about 42%, no sharp cut-off; inactive = mostly below about 42%
Numbers stand for hits; n = inactive; x = no result shown.

SMILES	rCAG binder	NadD inh	MsrA inh	MsrA act	NadD inh conf
FC(F)(F)c1ccccc1Cc1c(-c2ccccc2)nc2ccc(Cl)cn12	n	n	n	n	x
O=C(Nc1ccc(OC(F)(F)F)cc1)Nc1c(-c2ccc(C(F)(F)F)cc2)nc2ncccn12	n	x	x	x	x
O=C(Nc1cccc(Cl)c1)c1nc[nH]c1C(=O)NCCCCNC(=O)c1[nH]cnc1C(=O)Nc1cccc(Cl)c1	n	31.3	n	n	n
CCOC(=O)c1c(NC(=O)/C=C/C(=O)O)sc(C)c1-c1ccc(F)cc1	n	n	n	n	x
Clc1ccc(C2CSc3c4ncnc-4ncn32)cc1 (centres undefined)	n	n	n	n	x
Cc1cccc(OCc2nnc(SCC(=O)c3c(N)n(C4CC4)c(=O)[nH]c3=O)o2)c1	n	n	n	n	x
CCOc1ccc(N2CC(C(=O)Nc3ccc(S(=O)(=O)Nc4ncccn4)cc3)CC2=O)cc1 (centres undefined)	n	n	n	n	x
COc1ccc(/C=C/C(=O)NC(=S)NNC(=O)[C@H]2C[C@@H]2c2ccccc2)cc1OC	n	58.6	n	n	n
COc1cc(/C=C2\NC(=O)NC2=O)cc(Br)c1OC	n	n	n	n	x
N#Cc1c(-c2ccccc2)c(-c2ccccc2)nn(CC(=O)NNC(=O)Nc2ccc(Cl)c(Cl)c2)c1=O	n	51.3	n	n	n
O=c1cc(CN2CCN(c3cccc(Cl)c3)CC2)c2cc(O)c(-c3ccccc3)cc2o1	n	39	n	n	n
O=c1c2ccccc2c(/C=N/c2nnc(Cc3ccccc3)s2)c(O)n1-c1ccc(Cl)cn1	n	48	n	n	n
C[C@H](CO)N1C[C@H](C)[C@@H](CN(C)S(=O)(=O)c2ccccc2)Oc2ccc(NC(=O)Nc3ccc(C(F)(F)F)cc3)cc2C1=O	n	35	n	n	n
COc1ccc(Cl)cc1C(=O)NNC(=S)NC(=O)c1cc(-c2ccc(Cl)cc2)nc2ccccc12	n	72	n	n	n
CCOc1ccc2nc(NC(=O)c3cccc(-c4cc5ccccc5oc4=O)c3)sc2c1	n	39	n	n	n
Oc1c(Br)cc(Br)cc1C=Nc1ccc2[nH]ncc2c1	n	29.7	n	n	n
CC(C)c1ccc(NC(=O)Nc2cc3sccc3n2C)cc1	n	42.0	n	n	n
Cc1[nH]c2ccc(C(=O)NCCCN3CCCCCC3)cc2c1C	n	29	n	n	n
O=S1(=O)N[C@H](Cc2ccccc2)COc2cc(Br)ccc21	n	x	n	x	x
CC(=O)C(=Cc1cn(-c2ccccc2)nc1-c1ccccc1)C(C)=O	n	n	n	n	x
CC(=O)c1sc(NC(=O)c2cc(=O)c3ccccc3o2)nc1C	n	n	n	n	x
O=C(Nc1ccccc1)n1ccc2ccc(-c3ccc4cc[nH]c4c3)cc21	n	x	x	x	x
O=C(COc1ncnc2sccc12)Nc1ccc(F)cc1F	n	30	n	n	n
CC1CCCCC1NC(=O)COC(=O)c1c2c(nc3ccccc13)/C(=C\c1ccco1)CC2 (centres undefined)	54	79	n	n	51
COc1ccc([N+](=O)[O-])cc1NC(=O)COC(C)=O	n	n	n	n	x
SMILES	rCAG binder	NadD inh	MsrA inh	MsrA act	NadD inh conf
CCc1ccc(N2CSC3=C(C#N)C(c4cccs4)CC(=O)N3C2)cc1 (centres undefined)	x	72	x	n	n
C/C(=C\c1ccccc1F)C1Nc2cccc3cccc(c23)N1	n	n	n	n	x
O=C(N/N=C/c1ccc(Cl)cc1)c1ccc2c(c1)OCO2	n	n	n	n	x
Cc1cccc(N2CC(C(=O)Nc3nnc(SCCC4OCCO4)s3)CC2=O)c1 (centres undefined)	n	41	n	n	n
CN(C)S(=O)(=O)c1cccc(-c2nn(-c3ccccc3)cc2/C=C(\C#N)c2nc3ccccc3[nH]2)c1	n	37	n	n	n
Cc1sc(NC(=O)c2cc(-c3ccccc3)nc3ccccc23)c(C(N)=O)c1C	n	n	n	n	x
COc1cc(/C=N/N(c2ccccc2)c2ccccc2)ccc1O	n	n	n	n	x
CCCCC1=CC2=CC(=O)C(C)(OC(=O)CCc3ccccc3)C(=O)C2=CO1 (centres undefined)	n	65.9	n	n	38.9
CC(=O)Oc1ccccc1Cn1c(C)c(C(=O)NCc2ccc(F)cc2)sc1=O	n	n	n	n	x

From PubChem
